Measurements taken from ChEMBL document CHEMBL1201862, “PubChem BioAssay data set” (2004).
“And” between values parts separate entries of the source, which are not always exact repeats. Equal entries are not always repeated.

Experiment: A High Throughput Confirmatory Assay used to Identify Novel Compounds that Inhibit Mycobacterium Tuberculosis in the absence of Glycerol using Purified and Synthesized Compounds (8).
Format: functional

| SMILES | IC90 |
| --- | --- |
| O=C(c1ccc(CNc2c(N3CCCC3)c(=O)c2=O)cc1)N1CCc2ccccc2C1 | > 100 µM (active) |
| CC1CCCN(C(=O)C2CCC(CNc3c(N4CCCCC4)c(=O)c3=O)CC2)C1 (centres undefined) | > 100 µM (active) |
| CC(C)OC(=O)CSc1ncnc2c1cnn2-c1ccccc1 | > 100 µM (active) |
| O=C(c1ccc(CNc2c(N3CCCC3)c(=O)c2=O)cc1)N1CC=C(c2ccccc2)CC1 | > 100 µM (active) and > 47.2 µM (active) |
| CC(=O)c1ccc(NC(=O)c2ccc(CNc3c(N4CCOCC4)c(=O)c3=O)cc2)cc1 | > 100 µM (active) |
| CC(C)CCNC(=O)CSc1nc2c(c(=O)[nH]1)CCCCC2 | > 100 µM (active) |
| O=C(c1ccc(CNc2c(N3CCOCC3)c(=O)c2=O)cc1)N1CCN(c2ccccc2)CC1 | > 53.1 µM (active) |
| CCOC(=O)N1CCC(/N=c2\c(O)c(O)\c2=N/c2cccc(CC)c2)CC1 | > 59.3 µM (active) |
| O=C(c1ccc(CNc2c(N3CCOCC3)c(=O)c2=O)cc1)N1CCC(c2ccccc2)CC1 | > 68.9 µM (active) |
| CC1CC(C)CN(C(=O)c2ccc(CNc3c(N4CCCC4)c(=O)c3=O)cc2)C1 (centres undefined) | > 100 µM (active) |
| O=C(c1ccc(CNc2c(N3CCCC3)c(=O)c2=O)cc1)N1CCC(c2ccccc2)CC1 | > 100 µM (active) |
| CC1CCCN(C(=O)c2ccc(CNc3c(N4CCCCC4)c(=O)c3=O)cc2)C1 (centres undefined) | > 100 µM (active) |
| O=C(c1ccc(CNc2c(N3CCCC3)c(=O)c2=O)cc1)N1CCN(c2ccccc2)CC1 | > 100 µM (active) |
| COc1ccc(N2CCN(C(=O)c3ccc(CNc4c(N5CCOCC5)c(=O)c4=O)cc3)CC2)cc1 | > 100 µM (active) |
| O=C(NCCc1ccc(Cl)cc1)C1CCC(CNc2c(N3CCCCC3)c(=O)c2=O)CC1 (centres undefined) | > 83.3 µM (active) |
| O=C(C1CCC(CNc2c(N3CCCCC3)c(=O)c2=O)CC1)N1CCCCC1 (centres undefined) | > 83.3 µM (active) |
| CC1CC(C)CN(C(=O)C2CCC(CNc3c(N4CCCCC4)c(=O)c3=O)CC2)C1 (centres undefined) | > 75 µM (active) and > 100 µM (active) |
| CC1CCN(C(=O)c2ccc(CNc3c(N4CCCC4)c(=O)c3=O)cc2)CC1 | > 100 µM (active) |
| O=C(NCCc1ccc(Cl)cc1)c1ccc(CNc2c(N3CCOCC3)c(=O)c2=O)cc1 | > 100 µM (active) |
